The text below walks through data of PubChem BioAssay (Tox21).

Values without a mark were called inactive. Inconclusive results are not listed. The source made the active and inactive calls. Unless noted, calls come from the whole dose curve; as a rule, active = well fitted curve in the direction sought with a large enough effect in the repeat runs; inconclusive = weak or mixed curves; inactive = no such curve, though single readings can be large; an effect the other way counts as inactive or inconclusive.

The nature of assay [1]: qHTS assay to identify small molecule agonists of the estrogen receptor alpha (ER-alpha) signaling pathway in the presence of an antagonist - cell viability counter screen (AID 1259386).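 Note: cells exposed to compounds for 22 h at 37 °C before the viability read; nearly all actives have a fitted effect of over 30% in size.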 Note: potency is the fitted concentration of half-maximal effect. An outline of the steps:
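Cytotoxicity was measured in parallel with the ERE-luciferase agonist screen, in the same wells. The cells were VM7Luc4E2, which endogenously express ER-alpha, and treatment was with compounds plus 10.0nM ICI-182,780 for 22hr.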
(In general: In qHTS, concentration-response curves come from the screen itself.)

The target of assay [2] is Progesterone receptor (Homo sapiens) (UniProt P06401). The assay can be described thus: qHTS assay to identify small molecule agonists of the progesterone receptor (PR) signaling pathway (AID 1346784; calls by dose curve; note: nearly all actives have a fitted effect of over 30% in size). An outline of the steps:
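Seed PR-UAS-bla HEK 293T cells (2% charcoal-stripped FBS), incubate 6 hr at 37C; add compounds in DMSO, 16 hr at 37C; add LiveBLAzer B/G substrate, 2 hr RT; read fluorescence intensity.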

For assay [3] the target is unchanged. Briefly: qHTS assay to identify small molecule antagonists of the progesterone receptor (PR) signaling pathway (AID 1346795; active = well fitted inhibition curve with a large enough effect in the signal ratio in the repeat runs, not every such curve was filed as active; the % refers to the signal ratio). An outline of the steps:
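Screening used a GripTite HEK293T line with PR-responsive UAS-beta-lactamase. Cells were challenged with compound in the presence of 1 nM R5020 final for 16 hr at 37C; B/G FRET substrate, 2 hr room temperature, fluorescence.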

Assay [4] can be described thus: qHTS assay to identify small molecule antagonists of the progesterone receptor (PR) signaling pathway - cell viability counter screen (AID 1346798). Note: series mostly up to about 92 µM; nearly all actives have a fitted effect of over 50% in size. An outline of the steps: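 Measures cytotoxicity in parallel with the PR antagonist reporter read: HEK293T PR-UAS-bla cells get compound and R5020 for 16 hr, and remaining viable cells are quantified by CellTiter-Glo luminescence.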

The nature of assay [5]: qHTS assay to identify small molecule agonists of the progesterone receptor (PR) signaling pathway - cell viability counter screen (AID 1346799; calls by dose curve; note: nearly all actives have a fitted effect of over 45% in size). An outline of the steps:
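Using the same plates as the PR reporter screen, HEK293T PR-UAS-bla cells received compounds for 16 hr at 37C and were then lysed with CellTiter-Glo; luminescence was read 30 min later at room temperature.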

The nature of assay [6]: qHTS assay to identify small molecule agonists of the TGF-beta/Smad signaling pathway - cell viability counter screen (AID 1346829). Note: top concentration of the series differs between compounds; nearly all actives have a fitted effect of over 45% in size. An outline of the steps:
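Luminescence from CellTiter-Glo, read after a 30 min room-temperature incubation, gives cell viability of SBE-bla HEK 293T cells treated 5 hr with compounds at 37 C.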

The nature of assay [7]: qHTS assay to identify small molecule agonists of the TGF-beta/Smad signaling pathway (AID 1346859; active = well fitted activation curve with a large enough effect in the signal ratio in the repeat runs, not every such curve was filed as active; the % refers to the signal ratio; note: series mostly up to about 77 µM). An outline of the steps:
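Beta-lactamase reporter activity downstream of Smad binding elements was measured in stably transfected HEK 293T cells; compounds were incubated for 5 hr, substrate for 2 hr at room temperature.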

Assay [8] deals with Thyrotropin-releasing hormone receptor (Homo sapiens) (UniProt P34981). The assay can be described thus: qHTS assay to identify small molecule antagonists of the thyrotropin-releasing hormone receptor (TRHR) signaling pathway (AID 1346877; active = well fitted inhibition curve with a large enough effect in the repeat runs, not every such curve was filed as active; note: series mostly up to about 51 µM). An outline of the steps:
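Antagonism is measured as suppression of the calcium response to 1 nM TRH in TRHR-HEK293 cells that have been dye-loaded for 2 h at 37 °C after overnight plating. Each compound is tested at 15 concentrations in triplicate.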

Assay [9] has the same target. Briefly: qHTS assay to identify small molecule agonists of the thyrotropin-releasing hormone receptor (TRHR) signaling pathway (AID 1346891; calls by dose curve;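 note: HEK293 cells expressing TRHR with calcium dye readout; series mostly up to about 58 µM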). An outline of the steps: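 Overnight-plated (18 h, 37 °C, 5% CO2) TRHR-Hek293 cells; 2 h calcium dye at 37 °C; compound in DMSO; 3-min kinetic fluorescence read.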
A short description of assay [10]: Human pregnane X receptor (PXR) small molecule agonists, qHTS cell viability counter screen (AID 1346977). Note: nearly all actives have a fitted effect of over 50% in size. Note: potency is the fitted concentration of half-maximal effect. An outline of the steps: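 After a 5hr pre-incubation, PXR-Luc HepG2 cells received compounds plus positive control in DMSO and were kept 24hr at 37C. Cell viability was quantified by fluorescence from CellTiter-Fluor added for the final hour.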
A short description of assay [11]: Caspase-3/7 induction in HepG2 cells by small molecules, qHTS assay (AID 1346978). Note: nearly all actives have a fitted effect of over 15% in size. An outline of the steps:
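Wild-type HepG2 cells (2,000/well) were settled 5 h at 37 C, 5% CO2, then exposed to compounds in DMSO for 17 h. Caspase-3/7 activity was read by luminescence 30 min after adding Caspase-Glo 3/7 reagent at room temperature.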

Assay [12] can be described thus: Caspase-3/7 induction in CHO-K1 cells by small molecules, qHTS cell viability counter screen (AID 1346979). Note: nearly all actives have a fitted effect of over 35% in size. Note: potency is the fitted concentration of half-maximal effect. An outline of the steps: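 Multiplexed with Caspase-Glo 3/7 in CHO-K1 cells, this counter screen added CellTiter-Fluor after 16hr of compound exposure and recorded fluorescence 1hr later.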
Assay [13] is described as follows: Caspase-3/7 induction in CHO-K1 cells by small molecules, qHTS assay (AID 1346980). Note: nearly all actives have a fitted effect of over 15% in size. An outline of the steps: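 Wild-type cells were seeded at 1,500 per well and settled 5 hr at 37 C, 5% CO2, then exposed to DMSO-dissolved compounds for 17 hr. Caspase-Glo 3/7 reagent was added, and luminescence was read after 30min at room temperature.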
Assay [14] in a line: Caspase-3/7 induction in HepG2 cells by small molecules, qHTS cell viability counter screen (AID 1346981). Note: nearly all actives have a fitted effect of over 30% in size. Note: potency is the fitted concentration of half-maximal effect. An outline of the steps:
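Cell viability is measured as a cytotoxicity counter screen alongside the Caspase-Glo 3/7 readout in identical wells. Wild-type HepG2 cells are treated with test compounds for 16 hr at 37 C before CellTiter-Fluor addition and a 1-hr incubation.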

Assay [15] addresses Nuclear receptor subfamily 1 group I member 2 (Homo sapiens) (UniProt O75469). Briefly: Human pregnane X receptor (PXR) small molecule agonists, qHTS assay (AID 1346982). Note: nearly all actives have a fitted effect of over 35% in size. Note: potency is the fitted concentration of half-maximal effect. An outline of the steps: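 Cells: HepG2 stably carrying PXR-Luc. Medium held 5% charcoal-stripped FBS. Compounds in DMSO added after 5 hr plating, incubated 24 hr, then luminescence quantified with ONE-Glo.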

For assay [16], the target named is Acetylcholinesterase (Homo sapiens) (UniProt P22303). The assay can be described thus: Acetylcholinesterase (AChE) small molecule antagonists: colormetric cell-based qHTS assay (AID 1347395; calls by dose curve; note: nearly all actives have a fitted effect of over 30% in size). An outline of the steps:
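In this cell-based qHTS, attached SH-SY5Y cells were treated with test chemicals for 30 min, after which acetylthiocholine hydrolysis was followed by DTNB colour development over 90 min at 37 C.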

Assay [17] can be described thus: qHTS assay to identify small molecule antagonists of the TGF-beta/Smad signaling pathway - cell viability counter screen (AID 1346824). Note: nearly all actives have a fitted effect of over 50% in size. An outline of the steps: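 SBE-bla HEK 293T cells were plated overnight at 37 C, then given compounds in DMSO plus TGF-beta1 (added as 0.25 ng/mL solution) for 5 hr. After the bla read, CellTiter-Glo was added to the same wells and luminescence read after 30 min at room temperature.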

The target of assay [18] is Nuclear receptor subfamily 1 group I member 2 (Rattus norvegicus) (UniProt Q9R1A7). The assay can be described thus: Rat pregnane X receptor (rPXR) activation by small molecules, qHTS assay (AID 1346983). Note: nearly all actives have a fitted effect of over 20% in size. The conditions noted are these: rPXR luciferase reporter cells, One-Glo luminescence, 24 h; active compounds read high. An outline of the steps:
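Cell-based rPXR luciferase reporter assay, 2,000 cells per well, rested 5hr at 37 C before compound addition in DMSO, then 24 hr at 37 C. One-Glo reagent was added and luminescence read after 30 min at room temperature.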

The target of assay [19] is Nuclear receptor subfamily 1 group I member 2 (Homo sapiens) (UniProt O75469). Briefly: CYP3A4 induction through human pregnane X receptor (PXR) by small molecules, qHTS assay (AID 1346984). Note: nearly all actives have a fitted effect of over 40% in size. An outline of the steps: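 Quantitative HTS in DPX-2 cells, i.e. HepG2 transfected with PXR response element and CYP3A4-promoter luciferase. Compounds in DMSO incubated 24hr at 37C; then P450-Glo CYP3A4 substrate, 3uM final, 3hr; One-Glo luminescence.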
Chain of Nuclear receptor subfamily 1 group I member 2 (Homo sapiens) (O75469 whole entry, looked up): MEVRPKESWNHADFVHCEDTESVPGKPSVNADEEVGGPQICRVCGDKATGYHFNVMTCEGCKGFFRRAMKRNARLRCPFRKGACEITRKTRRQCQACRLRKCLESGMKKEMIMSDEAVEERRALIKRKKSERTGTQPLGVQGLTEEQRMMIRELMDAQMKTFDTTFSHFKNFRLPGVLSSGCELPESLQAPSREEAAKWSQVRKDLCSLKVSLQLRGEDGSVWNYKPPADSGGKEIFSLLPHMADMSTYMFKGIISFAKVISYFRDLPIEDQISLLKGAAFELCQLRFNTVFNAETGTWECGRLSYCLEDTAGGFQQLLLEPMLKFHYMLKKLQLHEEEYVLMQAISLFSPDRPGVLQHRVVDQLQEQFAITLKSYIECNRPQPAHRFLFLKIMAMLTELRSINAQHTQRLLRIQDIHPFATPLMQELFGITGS

The target is the same in assay [20]. Briefly: Human pregnane X receptor (PXR) activation by small molecules, qHTS assay (AID 1346985). Note: nearly all actives have a fitted effect of over 40% in size. An outline of the steps:
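DPX-2 cells (HepG2 co-transfected with a PXR response element and a CYP3A4-promoter luciferase construct) were seeded at 2,000 per well, rested 5 hr at 37C, then exposed to DMSO-dissolved compounds for 24 hr. Activation was read as luciferase luminescence.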
% is set by controls: 0 for no effect and ±100 for the full control effect.

Chain of Nuclear receptor subfamily 1 group I member 2 (Rattus norvegicus) (Q9R1A7 whole entry, looked up): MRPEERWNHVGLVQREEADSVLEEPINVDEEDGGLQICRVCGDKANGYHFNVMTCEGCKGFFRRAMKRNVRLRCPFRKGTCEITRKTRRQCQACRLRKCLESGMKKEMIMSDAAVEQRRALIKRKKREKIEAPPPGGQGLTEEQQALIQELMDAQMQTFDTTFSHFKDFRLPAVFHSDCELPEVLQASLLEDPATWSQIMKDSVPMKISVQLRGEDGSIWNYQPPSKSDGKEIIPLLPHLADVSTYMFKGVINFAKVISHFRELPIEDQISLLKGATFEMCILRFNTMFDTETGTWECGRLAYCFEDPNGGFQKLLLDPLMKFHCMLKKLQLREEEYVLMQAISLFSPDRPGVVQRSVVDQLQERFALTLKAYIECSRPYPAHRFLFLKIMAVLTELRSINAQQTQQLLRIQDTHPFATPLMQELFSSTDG
Chain of Acetylcholinesterase (Homo sapiens) (P22303 whole entry, looked up): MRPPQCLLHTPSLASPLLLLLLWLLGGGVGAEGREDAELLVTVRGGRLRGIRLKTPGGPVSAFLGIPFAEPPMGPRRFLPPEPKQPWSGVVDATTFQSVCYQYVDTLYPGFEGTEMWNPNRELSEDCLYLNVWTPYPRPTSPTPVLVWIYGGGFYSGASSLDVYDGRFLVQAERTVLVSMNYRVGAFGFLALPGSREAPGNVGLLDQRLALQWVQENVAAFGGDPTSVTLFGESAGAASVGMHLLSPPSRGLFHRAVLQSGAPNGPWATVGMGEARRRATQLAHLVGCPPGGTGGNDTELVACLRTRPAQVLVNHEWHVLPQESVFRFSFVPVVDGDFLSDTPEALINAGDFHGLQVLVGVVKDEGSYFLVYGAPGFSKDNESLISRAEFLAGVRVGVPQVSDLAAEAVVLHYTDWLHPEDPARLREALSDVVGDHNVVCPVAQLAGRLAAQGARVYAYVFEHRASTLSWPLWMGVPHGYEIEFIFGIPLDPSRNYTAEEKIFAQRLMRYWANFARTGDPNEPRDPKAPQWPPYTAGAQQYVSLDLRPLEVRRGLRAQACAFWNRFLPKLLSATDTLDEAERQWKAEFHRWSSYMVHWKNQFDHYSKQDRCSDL
Chain of Thyrotropin-releasing hormone receptor (Homo sapiens) (P34981 whole entry, looked up): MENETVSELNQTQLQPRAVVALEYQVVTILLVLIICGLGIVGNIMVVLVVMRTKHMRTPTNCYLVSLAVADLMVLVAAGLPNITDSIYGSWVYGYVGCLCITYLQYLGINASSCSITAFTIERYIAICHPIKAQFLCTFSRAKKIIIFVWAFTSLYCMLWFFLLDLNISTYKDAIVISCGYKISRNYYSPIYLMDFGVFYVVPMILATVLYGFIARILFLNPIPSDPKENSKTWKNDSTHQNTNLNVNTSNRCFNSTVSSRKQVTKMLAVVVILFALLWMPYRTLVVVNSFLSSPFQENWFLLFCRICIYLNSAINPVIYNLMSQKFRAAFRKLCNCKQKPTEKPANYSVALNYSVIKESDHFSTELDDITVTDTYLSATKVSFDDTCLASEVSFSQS
Chain of Progesterone receptor (Homo sapiens) (P06401 whole entry, looked up): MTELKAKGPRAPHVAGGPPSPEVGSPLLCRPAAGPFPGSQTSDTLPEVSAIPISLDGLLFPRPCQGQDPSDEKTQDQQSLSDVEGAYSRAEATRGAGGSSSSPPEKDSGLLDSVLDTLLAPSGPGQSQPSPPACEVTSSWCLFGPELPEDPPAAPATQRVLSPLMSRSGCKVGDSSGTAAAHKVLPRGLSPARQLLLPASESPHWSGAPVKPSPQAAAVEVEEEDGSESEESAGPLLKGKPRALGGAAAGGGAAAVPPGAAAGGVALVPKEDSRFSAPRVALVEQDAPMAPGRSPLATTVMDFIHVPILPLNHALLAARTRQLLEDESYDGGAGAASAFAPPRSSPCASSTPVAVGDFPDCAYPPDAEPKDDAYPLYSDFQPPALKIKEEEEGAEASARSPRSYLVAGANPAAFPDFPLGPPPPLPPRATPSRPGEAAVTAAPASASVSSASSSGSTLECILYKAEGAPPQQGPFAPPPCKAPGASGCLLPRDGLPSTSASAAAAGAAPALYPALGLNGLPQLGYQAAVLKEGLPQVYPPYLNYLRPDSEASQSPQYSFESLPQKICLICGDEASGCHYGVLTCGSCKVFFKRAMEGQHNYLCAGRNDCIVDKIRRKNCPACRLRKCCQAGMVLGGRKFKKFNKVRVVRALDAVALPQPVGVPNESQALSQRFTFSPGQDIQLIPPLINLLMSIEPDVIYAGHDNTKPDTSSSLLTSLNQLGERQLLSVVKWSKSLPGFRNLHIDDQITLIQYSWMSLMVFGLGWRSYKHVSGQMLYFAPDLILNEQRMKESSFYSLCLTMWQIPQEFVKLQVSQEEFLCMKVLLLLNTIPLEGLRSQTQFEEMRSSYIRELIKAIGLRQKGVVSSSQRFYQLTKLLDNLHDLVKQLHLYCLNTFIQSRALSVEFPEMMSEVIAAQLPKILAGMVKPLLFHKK

For `CC(C)(C)c1ccc(CCOc2ncnc3ccccc23)cc1`, the Potency result in assay [1], in assay [2], in [3], in [4], in assay [5] and in [6] was “inactive” throughout. For the same compound, the Potency entry in [8], in assay [10], in assay [11], in assay [12], in assay [13] and in [14] was “inactive” throughout. In addition, the Potency entry in assay [15] and in assay [16] was “inactive” throughout. The compound was called inactive in [7] and in assay [9].
With `CC(C)(C)NCC(O)c1ccccc1Cl` (centres undefined), the Potency result in assay [1], in [2], in assay [3], in [4], in assay [5] and in assay [17] was “inactive” in each case. In addition, the Potency entry in [6], in assay [8], in [10], in assay [11], in [12] and in [13] was “inactive” in each case. Besides, the Potency entry in assay [15], in assay [20] and in assay [16] was “inactive” each time. The compound was called inactive in assay [7] and in [19]. Also, in assay [18], the max activation is -2.03%.
As to `CC(C)OC(=O)Cc1ccccc1`, the Potency entry in [1], in [2], in assay [3], in assay [4], in assay [5] and in assay [17] was “inactive” throughout. Also, the Potency result in assay [6], in assay [8], in [10], in assay [11], in assay [12] and in assay [13] was “inactive” throughout. For the same compound, the Potency result in assay [14], in [15] and in assay [16] was “inactive” throughout. Besides, the compound was called inactive in assay [7] and in [9].
Regarding `CN1C(=O)CN=C(c2ccccc2)c2cc([N+](=O)[O-])ccc21`, the Potency entry in assay [1], in assay [2], in assay [3], in [4], in [5] and in assay [17] was “inactive” each time. Also, the Potency result in assay [6], in assay [8], in assay [10], in assay [11], in assay [12] and in assay [13] was “inactive” throughout. The Potency result in assay [14], in assay [15] and in assay [16] was “inactive” throughout. Besides, the outcome in assay [9] and in [19] was inactive. Besides, in assay [18], the max activation is 8.45%.
`CCC1CCC(=O)O1` (centres undefined): the Potency result in assay [1], in [2], in assay [3], in assay [4], in assay [5] and in assay [17] was “inactive” in each case. The Potency entry in assay [6], in assay [8], in assay [10], in [11], in assay [12] and in [13] was “inactive” each time. Also, the Potency result in assay [15] and in [16] was “inactive” throughout. In addition, the result in [7] and in assay [9] was inactive.
Take `O=C(N/N=C/c1ccc([N+](=O)[O-])o1)c1cc([N+](=O)[O-])cc([N+](=O)[O-])c1O`: the Potency in [1] is 21.1 µM (active); in [10], 21.1 µM (active); in assay [12], 23.7 µM (active); in assay [14], 13.3 µM (active). Moreover, the Potency entry in [2], in assay [3], in [4], in [5], in [17] and in [6] was “inactive” in each case. Further, the Potency result in [8], in assay [11], in [15], in [20] and in assay [16] was “inactive” in each case. Further, the compound was called inactive in [7] and in [19]. Moreover, the max activation in assay [18] is 3.24%.
As for `CC(C)c1ccc(NC(=O)N(C)C)cc1`, the Potency entry in assay [1], in [2], in assay [3], in [4], in assay [5] and in assay [6] was “inactive” throughout. In addition, the Potency result in assay [8], in assay [10], in assay [11], in assay [12], in assay [13] and in [14] was “inactive” each time. Besides, the Potency result in assay [16] was “inactive”. For the same compound, the compound was classed as inactive in assay [7] and in assay [9]. Further, the Potency in [15] was 30.6 µM (active).
